Experimental findings from PubChem BioAssay (NCI) are described below.

Molecules are shown by their SMILES. The panel holds about 83,000 compounds, 20% with a hit somewhere; the sample as a whole holds those more often.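 Plates (96-well) were seeded with cells, treated with compound at one concentration, and incubated for 48 hours before percent growth was determined.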 A number with no mark means an inactive call. Calls of active or inactive are those of the source. How the source made its calls: active means growth percent below 10; inactive means the rest.

What all share (test): NCI-60 one-dose screen, 48 h (100 = growth as untreated, 0 = no growth, -100 = all killed)
The test system of one assay is HCT-15 colon. Conditions: 10 µM unless noted.
A further assay has as its system HT29 colon. Conditions: 10 µM unless noted.
For another assay, the system named is SNB-75 CNS. Conditions: 10 µM unless noted.
The subject of another assay is SNB-19 CNS. Conditions: 10 µM unless noted.
A further assay relates to U251 CNS. Conditions: 10 µM unless noted.
The subject of another assay is PC-3 prostate. Conditions: 10 µM unless noted.
For another assay, the system named is SK-MEL-5 melanoma. Conditions: 10 µM unless noted.
Another assay concerns UACC-62 melanoma. Conditions: 10 µM unless noted.
The next assay relates to LOX IMVI melanoma. Conditions: 10 µM.
The test system of another assay is SK-MEL-28 melanoma. Conditions: 10 µM unless noted.

Turning to `O=C1Nc2ccccc2/C1=C\c1ccccc1O`, the growth in the assay with HCT-15 colon was 93.3%; with HT29 colon, 116%; in the assay on SNB-75 CNS, 64.9%; in the assay with SNB-19 CNS, 101%; with U251 CNS, 93.5%; in the assay with PC-3 prostate, 96.8%. Also, the growth in the assay with SK-MEL-5 melanoma was 92.6%; in the assay on UACC-62 melanoma, 80.5%; in the assay on LOX IMVI melanoma it was 84.8%; in the assay on SK-MEL-28 melanoma, 97%.

For `Cc1cc(=O)n(Nc2ccccc2)c(O)c1C#N`, the growth is 112% in the assay on HCT-15 colon; 105% in the assay with HT29 colon; 97.4% in the assay on SNB-75 CNS; 103% in the assay with SNB-19 CNS; 103% in the assay on U251 CNS; 99.4% in the assay with PC-3 prostate. Also, the growth was 104% in the assay on SK-MEL-5 melanoma, 103% in the assay on UACC-62 melanoma, 96.6% in the assay on LOX IMVI melanoma and 111% in the assay with SK-MEL-28 melanoma.

Take `O=C(O)CCCCCNC(=O)OCc1ccccc1`: the growth with HCT-15 colon was 103%; in the assay with HT29 colon, 108%; with SNB-75 CNS it was 74%; in the assay on SNB-19 CNS it was 105%; in the assay with U251 CNS it was 94.9%; with PC-3 prostate, 95.3%. The growth was 111% in the assay on SK-MEL-5 melanoma, 101% in the assay on UACC-62 melanoma, 104% with LOX IMVI melanoma and 106% in the assay on SK-MEL-28 melanoma.

With `CN(C)Cc1ccccn1`, the growth was 105% in the assay with HCT-15 colon; 97.4% in the assay on HT29 colon; 95.7% with SNB-75 CNS; 103% with SNB-19 CNS; 99.4% with U251 CNS; 90.3% in the assay on PC-3 prostate. Also, the growth in the assay with SK-MEL-5 melanoma was 101%; in the assay with UACC-62 melanoma it was 97.8%; in the assay on LOX IMVI melanoma, 96.3%; in the assay on SK-MEL-28 melanoma it was 102%.

`CC1CCC(C(C)(C)[N+](C)(C)C)CC1` (centres undefined): the growth in the assay with HCT-15 colon was 98.1%; in the assay with HT29 colon, 97.8%; in the assay on SNB-75 CNS it was 89%; with SNB-19 CNS it was 101%; in the assay on U251 CNS it was 96.6%; with PC-3 prostate it was 96.9%. The growth is 103% in the assay on SK-MEL-5 melanoma, 104% in the assay on UACC-62 melanoma and 102% in the assay on LOX IMVI melanoma.

`Cc1ccc(C)c2c1CCC2=O`: the growth in the assay on HCT-15 colon is 100%; in the assay with HT29 colon it was 105%; with SNB-75 CNS, 86.1%; in the assay on SNB-19 CNS, 93%; in the assay on U251 CNS it was 103%; in the assay with PC-3 prostate, 98.6%. The growth is 97.5% in the assay with SK-MEL-5 melanoma, 99.9% in the assay on UACC-62 melanoma, 96.2% with LOX IMVI melanoma and 104% in the assay on SK-MEL-28 melanoma.

Regarding `O=C(O)C1CCCN1C(=O)OCc1ccccc1` (centres undefined), the growth is 108% with HCT-15 colon; 97.6% in the assay with HT29 colon; 81.6% with SNB-75 CNS; 104% in the assay on SNB-19 CNS; 108% in the assay with U251 CNS; 108% in the assay with PC-3 prostate. The growth in the assay on SK-MEL-5 melanoma was 104%; in the assay with UACC-62 melanoma, 109%; in the assay with LOX IMVI melanoma it was 88.4%; in the assay on SK-MEL-28 melanoma, 105%.

As to `O=S(Cc1ccccc1)/C(=C/NC(=S)Nc1cc(Cl)ccc1Cl)c1ccccc1` (centres undefined), the growth in the assay on HCT-15 colon was 107%; with HT29 colon it was 97.4%; in the assay with SNB-75 CNS, 89.9%; in the assay on SNB-19 CNS, 104%; in the assay with U251 CNS, 101%; in the assay with PC-3 prostate, 94.1%. The growth in the assay on SK-MEL-5 melanoma was 102%; in the assay with UACC-62 melanoma, 98.6%; in the assay with LOX IMVI melanoma, 94.3%; in the assay with SK-MEL-28 melanoma, 109%.

For `O=C1NC(=O)C(c2ccccc2)O1` (centres undefined), the growth is 107% with HCT-15 colon; 105% in the assay on HT29 colon; 93.2% with SNB-75 CNS; 109% with SNB-19 CNS; 101% in the assay with U251 CNS; 102% in the assay on PC-3 prostate. Besides, the growth in the assay with SK-MEL-5 melanoma was 104%; in the assay on UACC-62 melanoma, 105%; in the assay with LOX IMVI melanoma, 97.4%; in the assay on SK-MEL-28 melanoma, 109%.

`Cc1cccc2ccccc12`: the growth was 92.9% in the assay on HCT-15 colon; 95.8% in the assay with HT29 colon; 86.8% with SNB-75 CNS; 103% in the assay with SNB-19 CNS; 102% in the assay with U251 CNS; 95.5% with PC-3 prostate. In addition, the growth in the assay on SK-MEL-5 melanoma was 100%; with UACC-62 melanoma, 103%; with LOX IMVI melanoma, 99.4%; in the assay with SK-MEL-28 melanoma, 98.2%.

For the compound `O=S1(=O)c2ccccc2Oc2ccccc21`, the growth is 101% in the assay with HCT-15 colon; 99.6% in the assay with HT29 colon; 80.5% in the assay with SNB-75 CNS; 104% with SNB-19 CNS; 94% with U251 CNS; 92.7% in the assay with PC-3 prostate. Besides, the growth was 108% in the assay on SK-MEL-5 melanoma, 102% in the assay with UACC-62 melanoma, 102% with LOX IMVI melanoma and 99.4% with SK-MEL-28 melanoma.

With `COc1cccc2c1Cc1ccccc1-2`, the growth is 114% in the assay with HCT-15 colon; 100% with HT29 colon; 110% in the assay on SNB-75 CNS; 94.4% with SNB-19 CNS; 103% with U251 CNS; 91.1% in the assay with PC-3 prostate. Besides, the growth with SK-MEL-5 melanoma was 100%; in the assay with UACC-62 melanoma, 99.3%; in the assay on LOX IMVI melanoma, 80.3%; in the assay with SK-MEL-28 melanoma, 115%.

For `Cc1[nH]c(=S)[nH]c(=O)c1C`, the growth was 99.4% with HCT-15 colon; 104% in the assay with HT29 colon; 93.4% in the assay with SNB-75 CNS; 103% in the assay on SNB-19 CNS; 92.4% with U251 CNS; 102% in the assay on PC-3 prostate. In addition, the growth was 100% in the assay with SK-MEL-5 melanoma, 105% in the assay with UACC-62 melanoma, 104% in the assay on LOX IMVI melanoma and 110% in the assay with SK-MEL-28 melanoma.

Take `COC1=C(OC)C(=O)C(SC/C=C(\C)CCCC(C)CCCC(C)CCCC(C)C)=CC1=O` (centres undefined): the growth was 17.2% in the assay on HCT-15 colon; 56.2% with HT29 colon; 27.8% in the assay on SNB-75 CNS; 24.6% in the assay with SNB-19 CNS; 15.4% in the assay on U251 CNS; 10.8% in the assay with PC-3 prostate. For the same compound, the growth in the assay with SK-MEL-5 melanoma was -67.3% (active); with UACC-62 melanoma it was 26.7%; with LOX IMVI melanoma it was 17.2%; in the assay on SK-MEL-28 melanoma it was 40.8%.

On to `C=CCNC(=S)N/C=C(/C(=O)c1ccccc1)c1ccccc1`, for which the growth in the assay with HCT-15 colon was 108%; with HT29 colon it was 120%; in the assay on SNB-75 CNS, 88.5%; in the assay on SNB-19 CNS, 106%; with U251 CNS, 96.7%; in the assay on PC-3 prostate it was 99.9%. Further, the growth is 102% in the assay with SK-MEL-5 melanoma, 98.8% in the assay with UACC-62 melanoma, 98.1% in the assay on LOX IMVI melanoma and 104% with SK-MEL-28 melanoma.
